Laboratory results as given in PubChem BioAssay.
Active and inactive are the calls of the source.

Columns and labels:
[1] = optical density shifts of acrAB sulA E. coli – strain DRC41, OD650, 48 h, E. coli filamentation inducer project, primary screen (AID 1152); conditions: higher = more signal, called active from +8 up or from −8 down;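 note: E. coli MC1000 strain DRC41 lacking acrAB efflux pump and sulA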
[2] = probe aLefty1 binding on compound microarray – biochemical, small-molecule microarray, 635/667 nm fluorescence, primary screen (AID 1153); conditions: higher = more signal;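 note: score merges spot fluorescence with signal-to-noise ratio from the scanned slide images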
[3] = plasmodial surface anion channel blockers, osmotic lysis – cell-based, P. falciparum Indochina, OD700, 1 h, primary screen (AID 1154); conditions: P. falciparum Indochina infected RBC osmotic lysis, higher = more signal, called active from +8 up or from −8 down
[4] = plasmodial surface anion channel blockers, osmotic lysis – cell-based, P. falciparum Indochina, OD700, 2 h, primary screen (AID 1155);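 note: lysis reports solute entry through the parasite surface anion channel PSAC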; conditions: P. falciparum Indochina infected erythrocytes, higher = more signal, called active from +8 up or from −8 down
[5] = changes in parasitized red cell lysis, either direction – P. falciparum Indochina, OD700, 3 h, PSAC antagonist project, primary screen (AID 1156); conditions: P. falciparum-infected erythrocytes, osmotic lysis, higher = more signal, called active from +8 up or from −8 down
[6] = plasmodial surface anion channel blockers, osmotic lysis – cell-based, P. falciparum Indochina, OD700, 18 h, primary screen (AID 1157); conditions: P. falciparum Indochina infected erythrocytes, osmotic lysis OD700, 18 h; higher = more signal, called active from +8 up or from −8 down
[7] = S6 kinase pathway phospho-S6 level changes – cell-based, A549, cytoblot, luminescence, serum-stimulated, primary screen (AID 1158); conditions: 5 h, higher = more signal;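 note: serum-stimulated A549 lung adenocarcinoma cells; signal is phosphorylated S6 detected by cytoblot immunostaining with HRP secondary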
[8] = molecular target: NADPH oxidase 2 (Homo sapiens) (UniProt P04839); experiment: compounds shifting NOX2 Amplex Red fluorescence – cell-based, HEK293-NOX2, PMA-stimulated, NOX inhibitor project, primary screen (AID 1159); conditions: 45 min, higher = more signal, called active from +8 up or from −8 down; note: test concentration not given here
[9] = molecular target: NADPH oxidase 4 (Homo sapiens) (UniProt Q9NPH5); experiment: compounds shifting NOX4 Amplex Red fluorescence – cell-based, HEK293-NOX4, tetracycline-induced, NOX inhibitor project, primary screen (AID 1160); conditions: HEK293-NOX4, Amplex Red H2O2 fluorescence, 45 min; higher = more signal, called active from +8 up or from −8 down
[10] = molecular target: NADPH oxidase 5 (Homo sapiens) (UniProt Q96PH1); experiment: compounds shifting NOX5 Amplex Red fluorescence – cell-based, HEK293-NOX5, NOX inhibitor project, primary screen (AID 1161); conditions: HEK293-NOX5, ionomycin, 45 min, higher = more signal
Chain of NADPH oxidase 5 (Homo sapiens) (Q96PH1 whole entry, looked up): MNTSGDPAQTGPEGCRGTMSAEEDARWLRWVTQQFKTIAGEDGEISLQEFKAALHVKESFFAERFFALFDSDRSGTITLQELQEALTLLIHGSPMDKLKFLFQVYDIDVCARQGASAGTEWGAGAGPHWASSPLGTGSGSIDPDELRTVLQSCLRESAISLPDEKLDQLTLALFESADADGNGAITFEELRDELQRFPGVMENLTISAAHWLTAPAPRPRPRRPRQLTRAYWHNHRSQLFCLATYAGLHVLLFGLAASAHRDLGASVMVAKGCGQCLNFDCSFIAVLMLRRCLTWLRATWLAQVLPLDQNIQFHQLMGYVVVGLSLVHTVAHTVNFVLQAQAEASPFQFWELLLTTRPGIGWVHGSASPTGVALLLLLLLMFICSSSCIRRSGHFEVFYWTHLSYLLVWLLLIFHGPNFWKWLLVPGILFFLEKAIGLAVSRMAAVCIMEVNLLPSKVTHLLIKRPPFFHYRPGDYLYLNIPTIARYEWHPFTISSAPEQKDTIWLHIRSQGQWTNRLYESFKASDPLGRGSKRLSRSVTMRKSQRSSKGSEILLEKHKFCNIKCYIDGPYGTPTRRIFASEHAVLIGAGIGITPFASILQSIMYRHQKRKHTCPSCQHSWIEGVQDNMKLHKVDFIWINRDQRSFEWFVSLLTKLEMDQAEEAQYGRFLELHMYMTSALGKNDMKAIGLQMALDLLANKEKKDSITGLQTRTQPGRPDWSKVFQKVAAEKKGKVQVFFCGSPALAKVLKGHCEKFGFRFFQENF

Chain of NADPH oxidase 4 (Homo sapiens) (Q9NPH5 whole entry, looked up): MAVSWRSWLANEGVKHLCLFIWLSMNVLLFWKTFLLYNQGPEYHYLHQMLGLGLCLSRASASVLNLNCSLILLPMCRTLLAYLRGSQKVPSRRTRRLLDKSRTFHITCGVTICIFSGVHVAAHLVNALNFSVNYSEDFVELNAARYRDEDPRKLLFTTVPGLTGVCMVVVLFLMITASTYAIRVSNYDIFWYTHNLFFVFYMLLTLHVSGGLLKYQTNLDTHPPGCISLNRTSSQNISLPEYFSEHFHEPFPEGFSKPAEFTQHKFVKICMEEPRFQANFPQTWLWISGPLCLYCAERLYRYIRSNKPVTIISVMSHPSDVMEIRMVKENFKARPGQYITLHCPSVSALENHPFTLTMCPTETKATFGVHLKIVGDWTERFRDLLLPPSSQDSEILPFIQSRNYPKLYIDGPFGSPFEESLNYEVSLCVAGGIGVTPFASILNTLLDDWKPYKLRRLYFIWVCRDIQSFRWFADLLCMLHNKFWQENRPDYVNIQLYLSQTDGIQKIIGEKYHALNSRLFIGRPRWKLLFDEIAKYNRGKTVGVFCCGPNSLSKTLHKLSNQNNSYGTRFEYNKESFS
Chain of NADPH oxidase 2 (Homo sapiens) (P04839 whole entry, looked up): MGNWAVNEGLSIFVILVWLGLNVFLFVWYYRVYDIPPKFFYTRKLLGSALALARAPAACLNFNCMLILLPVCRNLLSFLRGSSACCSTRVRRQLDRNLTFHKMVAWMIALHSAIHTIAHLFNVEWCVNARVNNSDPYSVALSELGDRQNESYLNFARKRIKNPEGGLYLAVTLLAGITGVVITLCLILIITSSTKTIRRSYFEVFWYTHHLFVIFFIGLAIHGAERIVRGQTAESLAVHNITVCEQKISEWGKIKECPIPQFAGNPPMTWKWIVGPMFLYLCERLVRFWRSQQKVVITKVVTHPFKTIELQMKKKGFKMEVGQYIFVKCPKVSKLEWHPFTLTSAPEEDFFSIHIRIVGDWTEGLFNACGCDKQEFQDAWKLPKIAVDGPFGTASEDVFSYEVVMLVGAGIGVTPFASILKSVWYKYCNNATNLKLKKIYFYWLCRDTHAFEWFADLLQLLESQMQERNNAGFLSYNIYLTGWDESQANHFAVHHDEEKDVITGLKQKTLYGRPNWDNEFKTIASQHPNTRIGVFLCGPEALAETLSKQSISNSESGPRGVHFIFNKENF

Row | Compound | z-score [1] | composite z-score [2] | z-score [3] | z-score [4] | z-score [5] | z-score [6] | z-score [7] | z-score [8] | z-score [9] | z-score [10]
1 | Cc1ccc(S[C@]2(C(=O)O)CC(=O)N(C3CCCCC3)[C@@H]2c2ccc(CO)cc2)cc1 | 0.858 (inactive) | -0.672 | 2.06 (inactive) | 0.0744 (inactive) | 0.854 (inactive) | 0.0854 (inactive) | -0.158 | 1.09 (inactive) | 0.585 (inactive) | 0.763
2 | COc1cccc(C[C@H]2C[C@@H](CO[Si](C(C)C)(C(C)C)C(C)C)N3C(=O)[C@]4(C(C)=O)O[C@]23[C@H]2C(=O)N(C)C(=O)[C@H]24)c1 | -1.09 (inactive) | -0.0713 | 4.02 (inactive) | 0.867 (inactive) | -0.382 (inactive) | 0.702 (inactive) | -0.267 | 0.083 (inactive) | 0.451 (inactive) | 0.146
3 | COC(=O)[C@@]1(Cc2ccc(OC)cc2)[C@H]2c3cc(C(=O)N(C)C)n(Cc4cc(F)c(F)c(F)c4)c3C[C@H]2CN1C(=O)c1ccccc1 | -1.69 (inactive) | 0.946 | 3.64 (inactive) | 0.0174 (inactive) | 1.3 (inactive) | -1.37 (inactive) | 0.968 | -2.92 (inactive) | -1.41 (inactive) | -2.54
4 | COCCOC(=O)N1C(=O)[C@@]2(c3cc(C#CCNC(N)=O)ccc31)[C@H](c1ccc(OCCO)cc1)N1[C@H](c3ccccc3)[C@H](c3ccccc3)OC(=O)[C@H]1[C@@H]2C(=O)N1CCN(c2ncccn2)CC1 | -0.283 (inactive) | 0.209 | 4.15 (inactive) | 1.81 (inactive) | 0.428 (inactive) | 1.05 (inactive) | 0.537 | 2.29 (inactive) | 0.937 (inactive) | 0.877
5 | COC(=O)[C@@]1(Cc2ccccc2)[C@H]2c3cc(C(=O)N4CCCC4)n(Cc4ccccc4)c3C[C@H]2CN1C(=O)c1ccccc1 | -1.83 (inactive) | 0.128 | 3.6 (inactive) | 0.945 (inactive) | 0.365 (inactive) | 1.03 (inactive) | -0.276 | -0.218 (inactive) | -0.0718 (inactive) | -1.23
6 | CN(C)CCCN1C(=O)[C@@]2(Cc3ccccc31)c1ccccc1C(=O)N(Cc1ccccc1)[C@H]2c1ccc(CO)cc1 | 0.0234 (inactive) | -0.193 | -0.0561 (inactive) | -0.952 (inactive) | 0.182 (inactive) | -1.33 (inactive) | 2.05 | -2.34 (inactive) | -2.82 (inactive) | -2.96
7 | COC(=O)[C@@]1(Cc2ccc(OC)cc2)[C@H]2c3cc(C(=O)N(C)C)n(Cc4cc(C)n(C)n4)c3C[C@H]2CN1C(=O)c1ccccc1 | -1.82 (inactive) | 0.396 | 2.11 (inactive) | 0.498 (inactive) | 1.45 (inactive) | 0.544 (inactive) | 0.355 | 0.27 (inactive) | -1.52 (inactive) | -3.56
8 | O=C1O[C@@H](c2ccccc2)[C@@H](c2ccccc2)N2[C@@H](c3ccc(O)cc3)[C@]3(C(=O)Nc4ccc(C#CC5=CCCCC5)cc43)[C@@H](C(=O)Nc3nc4ccccc4s3)[C@H]12 | 0.542 (inactive) | 1.53 | 0.0488 (inactive) | 1.36 (inactive) | 2.66 (inactive) | 1.6 (inactive) | -0.227 | 1.35 (inactive) | 0.617 (inactive) | -0.146
9 | O=c1c2ccc(Br)cc2nc(-c2ccccc2)n1Cc1cccc(O)c1 | 0.421 (inactive) | 0.748 | 15.7 (active) | 3.45 (inactive) | 0.386 (inactive) | 1.73 (inactive) | -0.404 | -1.84 (inactive) | -1.05 (inactive) | -1.99
10 | CCCCC(CC)C(O)C1C=CC2C(=O)NC(=O)C2N1Nc1ccccn1 (stereo not given) | -0.757 (inactive) | -0.0754 | 1.68 (inactive) | 0.648 (inactive) | 0.186 (inactive) | 0.408 (inactive) | -0.606 | 0.201 (inactive) | -3.35 (inactive) | -2.14
11 | COc1ccc(CCNC(=O)[C@@H]2c3ccccc3C(=O)N(Cc3ccccc3C(F)(F)F)[C@H]2c2ccc(CO)cc2)cc1 | 0.163 (inactive) | -0.144 | 3.68 (inactive) | 0.252 (inactive) | 1.73 (inactive) | 0.694 (inactive) | -0.366 | -0.536 (inactive) | -2.38 (inactive) | -3.69
12 | C=C(/C(=C/C[C@@H](OC(C)=O)c1ccccc1OCCO)c1cnc2ccccc2c1)C(C)C | 0.0675 (inactive) | -0.0428 | 11.6 (active) | 2.53 (inactive) | 1.82 (inactive) | 1.04 (inactive) | 0.458 | -1.08 (inactive) | -1.28 (inactive) | -1.49
13 | COc1ccc(CCNC(=O)[C@@H]2c3ccccc3C(=O)N(Cc3ccccc3)[C@H]2c2ccc(CO)cc2)cc1 | 1.81 (inactive) | 0.436 | 3.59 (inactive) | -0.275 (inactive) | 0.504 (inactive) | -0.508 (inactive) | 1.89 | -6.18 (inactive) | -0.909 (inactive) | -4.52
14 | CCOC(=O)C[C@H]1[C@H](OC(=O)Cc2ccc3c(c2)OCO3)[C@@H](NC(=O)c2ccccc2)c2cc(OCCCO)ccc2N1C(=O)c1ccccc1 | 1.7 (inactive) | -0.103 | 1.05 (inactive) | 0.396 (inactive) | -0.707 (inactive) | -0.281 (inactive) | 0.149 | 0.366 (inactive) | 0.759 (inactive) | 0.322
15 | NCCCCCCNC(=O)[C@H]1C[C@H]2C(=O)N3CCC[C@H]3C(=O)N2[C@H]1c1ccc(O)cc1 | -0.247 (inactive) | -0.19 | 1.55 (inactive) | 0.507 (inactive) | 0.403 (inactive) | 0.253 (inactive) | 0.648 | -0.019 (inactive) | 0.901 (inactive) | 0.386
16 | COCCCNC(=O)[C@@H]1c2ccccc2C(=O)N(Cc2cc(F)cc(C(F)(F)F)c2)[C@H]1c1ccc(CO)cc1 | -0.0134 (inactive) | -0.25 | 1.49 (inactive) | 0.35 (inactive) | 0.62 (inactive) | 0.0592 (inactive) | -0.731 | 0.193 (inactive) | 0.401 (inactive) | 0.774
17 | COc1ccc([Si](C)(C)[C@@H]2[C@@H](CCO)O[C@]3(C(=O)N(Cc4cccc(N5C(=O)COc6ccccc65)c4)c4ccccc43)[C@H]2C)cc1 | 0.111 (inactive) | 0.139 | 3.9 (inactive) | 3.53 (inactive) | 0.797 (inactive) | 2.26 (inactive) | 0.373 | 0.416 (inactive) | 1.36 (inactive) | 1.49
18 | COCCCNC(=O)[C@@]1(Cc2ccccc2N=[N+]=[N-])N=C(c2ccc(OCCCO)cc2)O[C@H]1c1ccccc1CN=[N+]=[N-] | 0.871 (inactive) | 0.152 | 24.8 (active) | 8.62 (active) | 2.41 (inactive) | 0.74 (inactive) | 2.17 | -2.73 (inactive) | 0.7 (inactive) | -1.16
19 | CC[C@@H]1[C@@H]2C3C(=O)N(CC)C(=O)C3CC(=O)[C@@H]2[C@H](c2ccc(C)cc2)N1S(=O)(=O)c1ccc(C)cc1 (stereo not given in full) | 1.29 (inactive) | -0.149 | 1.39 (inactive) | 0.0985 (inactive) | -0.511 (inactive) | -1.35 (inactive) | 1.04 | 1.04 (inactive) | 0.451 (inactive) | 2.06
20 | O=C(O)[C@@]1(Cc2ccccc2)COC(c2ccc(OCCCO)cc2)=N1 | 0.532 (inactive) | -0.0573 | 1.36 (inactive) | -0.166 (inactive) | 0.619 (inactive) | 0.295 (inactive) | -0.521 | -0.0643 (inactive) | 0.432 (inactive) | 0.237
21 | NC(=O)NCC#Cc1ccc2c(c1)[C@]1(C(=O)N2)[C@H](c2ccc(O)cc2)N2[C@H](c3ccccc3)[C@H](c3ccccc3)OC(=O)[C@H]2[C@@H]1C(N)=O | 0.373 (inactive) | -0.127 | 0.792 (inactive) | 0.215 (inactive) | 1.15 (inactive) | 0.319 (inactive) | 0.112 | 0.408 (inactive) | -0.571 (inactive) | -0.72
22 | COCCCNC(=O)[C@]1(Cc2ccccc2CN=[N+]=[N-])N=C(c2ccc(OCCCO)cc2)O[C@@H]1c1ccccc1CN=[N+]=[N-] | -0.279 (inactive) | 0.861 | 28.8 (active) | 21.5 (active) | 1.72 (inactive) | 2.09 (inactive) | 0.953 | -0.983 (inactive) | -0.00869 (inactive) | -0.84
23 | Cc1ccc(S[C@]2(C(=O)NCc3ccccc3)CC(=O)N(C3Cc4ccccc4C3)[C@@H]2c2ccc(CO)cc2I)cc1 | 3.36 (inactive) | 0.0049 | 3.94 (inactive) | -0.533 (inactive) | -0.406 (inactive) | -0.63 (inactive) | 1.58 | 0.542 (inactive) | -0.966 (inactive) | 1.42
24 | COCCOC(=O)N1C(=O)[C@@]2(c3cc(C#CCCO)ccc31)[C@H](C(=O)NC[C@H](O)c1ccccc1)[C@H]1C(=O)O[C@H](c3ccccc3)[C@H](c3ccccc3)N1[C@@H]2c1ccccc1OCCO | -0.0118 (inactive) | 0.213 | 2.52 (inactive) | 0.963 (inactive) | -0.654 (inactive) | 0.705 (inactive) | -0.18 | 1.54 (inactive) | 0.992 (inactive) | 1.17
25 | C[C@]12C(=O)N(CCCCCO)[C@@H]3C(=O)N(c4ccc(Cl)cc4)CC=CC31O[C@@H]1/C=C\CCCOC(=O)C12 (stereo not given in full) | -1.14 (inactive) | -0.0054 | -0.198 (inactive) | -0.307 (inactive) | -1.04 (inactive) | -0.183 (inactive) | -0.58 | 0.754 (inactive) | 0.055 (inactive) | 1.45
